Source: PubChem BioAssay
Compounds with a hit are over-represented: about 12% of the library has one in this group of screens.
AmpC inh detg = inhibitors of E. coli AmpC beta-lactamase with detergent; AmpC hydrolysis of nitrocefin, absorbance 480 nm, 0.01% Triton; Potency, µM (highest dose often 114 µM), without a hit: at the top dose activity change, negative = inhibition, hits mostly inhibitors; actives 0.041% (n = 370,000);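 note: 0% = no-compound wells and -100% = no-enzyme wells; nearly all actives have a fitted effect of over 25% in size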
Target sequence (P00811 whole entry, looked up): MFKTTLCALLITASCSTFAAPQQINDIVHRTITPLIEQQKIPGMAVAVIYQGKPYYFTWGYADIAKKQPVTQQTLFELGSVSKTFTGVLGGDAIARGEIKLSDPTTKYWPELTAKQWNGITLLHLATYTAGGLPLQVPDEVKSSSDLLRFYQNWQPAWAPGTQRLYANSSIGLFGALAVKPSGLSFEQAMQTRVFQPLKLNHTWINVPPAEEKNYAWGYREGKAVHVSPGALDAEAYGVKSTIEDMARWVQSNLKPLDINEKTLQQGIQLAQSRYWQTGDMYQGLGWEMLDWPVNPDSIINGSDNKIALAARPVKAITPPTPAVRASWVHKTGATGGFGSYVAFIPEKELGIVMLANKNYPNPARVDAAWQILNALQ
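20 mM phosphate pH 7.0 + 0.01% (detergent screen) or 0.0001% Triton X-100; 5.3 nM AmpC reagent; cpd preinc 15 min RT; nitrocefin (800 uM stock) to start; A480 q20 s × 4 min; Activity was normalised to no-enzyme and no-compound control wells.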
SARS PLP yeast = SARS-CoV PLP inhibition in yeast. S. cerevisiae expressing SARS-CoV PLpro, growth rescue. Potency, µM (highest dose often 32.9 µM), without a hit: at the top dose activity, positive = growth rescue, usual class: activators. actives 0.19% (n = 330,000). AID 485353; calls by dose curve; note: 0% is about no effect; nearly all actives have a fitted effect of over 55% in size
Pf growth 48h = inhibits P. falciparum growth in the first generation, 48 h | P. falciparum luciferase growth in erythrocytes, 48 h | Potency, µM (titrated, usually from 28.7 µM), for the others: top-dose activity change, negative = inhibition, usual class: inhibitors | actives 5.9% (n = 310,000); note: % is set by controls: 0 for no effect and ±100 for the full control effect
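Firefly luciferase activity from engineered P. falciparum reports growth; inhibitors lower the luminescent signal. Cultures contained 2% hematocrit erythrocytes at 0.1% final parasitemia.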
AmpC no deterg = inhibitors of E. coli AmpC beta-lactamase without detergent. AmpC nitrocefin hydrolysis, absorbance 480 nm, 0.0001% Triton. P00811. actives 0.52% (n = 330,000). AID 485341. Potency, µM (doses to about 57.1 µM), inactives show at the highest dose activity change, negative = inhibition, hits mostly inhibitors;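 note: plate controls were no compound for no effect and no enzyme for full effect; nearly all actives have a fitted effect of over 20% in size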
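20 mM phosphate pH 7.0 + 0.01% (detergent screen) or 0.0001% Triton X-100; 5.3 nM AmpC reagent; cpd preinc 15 min RT; nitrocefin (800 uM stock) to start; A480 q20 s × 4 min; Activity was normalised to no-enzyme and no-compound control wells.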
Sm TGR inh = blocks Schistosoma mansoni thioredoxin glutathione reductase; AID 485364; purified TGR, DTNB reduction, TNB absorbance 405 nm; Potency, µM (series often up to 114 µM), for inactives: at the top dose activity change, negative = inhibition, actives largely listed as inhibitors; Q962Y6; actives 3% (n = 360,000); note: % is set by controls: 0 for no effect and ±100 for the full control effect; nearly all actives have a fitted effect of over 60% in size
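TGR 20 nM + NADPH 100 uM (dispensed conc.), cpd preinc 15 min RT; start with NADPH (500 uM addition) then DTNB (15 mM addition). Kinetic TNB absorbance, 405 nm filter. Four-parameter Hill fit across titration.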
Pf growth 96h = inhibits malaria parasite growth, 96 h | P. falciparum luciferase reporter growth, 96 h | Potency, µM (top dose mostly 28.7 µM), inactives show at the top dose activity change, negative = inhibition, most hits filed as inhibitors | actives 6.9% (n = 320,000) | AID 504834; note: % is set by controls: 0 for no effect and ±100 for the full control effect
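Parasite growth measured via integrated firefly luciferase reporter in P. falciparum. Infected erythrocytes at 2% hematocrit, 0.05% parasitemia final were treated 96 hours at 37 C under 5% CO2, and luminescence was read.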
The depositor's hits bear a star; ? = inconclusive; · = not tested or not shown; [ ] = another dose, or the depositor's remark. Unless noted, calls come from the whole dose curve; as a rule, active = well fitted curve in the direction sought with a large enough effect; inconclusive = small, poorly fitted or top-dose-only effect, or another doubt; inactive = no such curve, though single readings can be large; an effect the other way counts as inactive or inconclusive. Potency is the fitted concentration of half-maximal effect.

SMILES	AmpC inh detg	SARS PLP yeast	Pf growth 48h	AmpC no deterg	Sm TGR inh	Pf growth 96h
Cc1ccc(S(=O)(=O)N2CCCC2)cc1[N+](=O)[O-]	-15%	22%	-17%	-26%	5%	?
Fc1ccc(C2c3[nH]c4ccccc4c3CCN2Cc2cccn2-c2ncccn2)cc1 (stereo not drawn)	1%	1%	-3%	-8%	-1%	18%
Cc1nc2ccc(S(=O)(=O)NCC(=O)Nc3ccc(F)cc3F)cc2s1	13%	·	·	·	3%	·
COc1cc(CNCc2ccco2)cc(OC)c1O	-5%	-5%	28%	-13%	16µM*	26%
Cc1cc(NC(=O)C(C)SCC(=O)N(C)CC(=O)Nc2ccccc2Br)no1 (stereo not drawn)	-2%	4%	-1%	0%	14%	63%
COc1ccc(CNC(=O)CCC2N=C3c4ccccc4N=C(SCc4ccc(F)cc4)N3C2=O)cc1 (stereo not drawn)	4%	·	·	·	2%	·
CC(NC(=O)c1cc([N+](=O)[O-])cc([N+](=O)[O-])c1)c1ccc(-n2ccnc2)cc1 (stereo not drawn)	1%	2%	1.5µM*	-32%	-24%	0.93µM*
Cc1cc2c(=O)c(C(=O)c3ccncc3)cn(CC(=O)Nc3cccc(C)c3C)c2cc1C	28%	·	·	·	-2%	·
CSc1nc(O)c(C(c2ccc(O)cc2)c2c(O)nc(SC)[nH]c2=O)c(=O)[nH]1	-4%	0%	-12%	-8%	?	35%
COc1ccc(-c2cc(C(=O)Nc3c(C)nn(Cc4ccccc4)c3C)no2)cc1	-15%	1%	·	3%	6%	4.7µM*
COc1cc(OC)c(OC)cc1/C=C1/C(=O)NC(=O)N(Cc2ccccc2)C1=O	4%	1%	2%	-26%	?	0%
COc1ccccc1C(=O)COC(=O)c1c(-c2ccccc2)noc1C	-14%	-11%	?	-11%	1%	?
C(=N\n1cnnc1SCc1ccccc1)/c1ccco1	?	-4%	33%	-16%	22µM*	?
Cc1cc(C)cc(N=c2c([N+](=O)[O-])nn(-c3cccc(Cl)c3)n2O)c1	4%	-5%	·	-22%	-25%	3.7µM*
CCc1ccc(C(=O)COC(=O)c2cncc(Br)c2)cc1	-10%	1%	17µM*	-31%	2%	52%
CCOC(=O)[C@H]1[C@H]2COc3cc(OC)ccc3[C@@H]2N2C(=O)c3cc(OC)ccc3NC(=O)[C@@]12C	-8%	-1%	1.3µM*	-13%	5%	6.6µM*
Cc1cccc(N(Cc2ccccc2)C(=O)c2ccc(C)c(S(=O)(=O)N3CCOCC3)c2)c1	2%	-3%	7.4µM*	106%	4%	?
CC(=O)c1cccc(NC(=O)c2c(-c3ccccc3)c(-c3ccccc3)nn(C)c2=O)c1	16%	·	·	·	0%	·
COc1cc2ncnc(NCc3cccc(Cl)c3)c2cc1OC	-1%	1%	?	27%	-11%	?
Cc1ccnc2ccc(P(=O)(c3ccccc3)c3ccccc3)cc12	5%	-1%	?	30%	·	?
Cc1cc2[nH]c(=O)c(=O)[nH]c2cc1S(=O)(=O)NC1CCC(C)CC1 (stereo not drawn)	0%	3%	?	-53%	-15%	0%
CC(=C/c1ccco1)/C=N/NC(=O)Cc1cccn1C	-11%	-32%	-65%	-19%	45µM*	16%
CCCN1C2=NCCCN2c2ccccc21	-3%	6%	-19%	1%	6%	?
CCOc1ccccc1NC(=O)/C(C#N)=C/c1cccnc1	?	0%	-23%	-17%	0%	13µM*
COc1ccc2c(c1)c(=O)c(C(=O)O)c(-c1ccc3c(c1)OCO3)n2C	?	19%	6%	-20%	-12%	-12%
SMILES	AmpC inh detg	SARS PLP yeast	Pf growth 48h	AmpC no deterg	Sm TGR inh	Pf growth 96h
O=C(c1ncn(Cc2ccccc2)c1C(=O)N1CCc2ccccc2C1)N1CCc2ccccc2C1	-7%	-1%	1.5µM*	38%	?	?
Cc1cccc(-c2cc3nc(C)cc(NCCCN(C)C)n3n2)c1	-4%	-6%	10µM*	5%	3%	379%
COCCN(C(=O)COC(=O)c1ccc2[nH]c(C)c(C)c2c1)c1c(N)n(Cc2ccccc2)c(=O)[nH]c1=O	-4%	-1%	?	13%	-1%	?
CSc1ncc(CN2CCc3c([nH]c4ccccc34)C2c2cccc(O)c2)cn1 (stereo not drawn)	-9%	1%	4.1µM*	-23%	-23%	-53%
CCCCCCC(=O)Nc1nc(C)c(-c2csc(Nc3ccc(Cl)cc3)n2)s1	0%	-7%	10µM*	-46%	10%	2.9µM*
CC(C)n1c(SCC(=O)c2ccc(F)cc2)nc2c(sc3ccccc32)c1=O	-3%	·	·	·	6%	·
NC1=NC[C@H](c2ccccc2)N1CCc1cccc(F)c1	5%	0%	?	-27%	0%	?
COC(=O)C1=C(C)NC(C)=C(C(=O)OC)C1c1ccccc1OCc1c(C)no[n+]1[O-]	-3%	-2%	12µM*	28%	-4%	6%
Cc1ccc(/C=C2\C(=O)NC(=S)N(c3ccc(F)cc3)C2=O)o1	-2%	0%	14%	-36%	1.6µM*	?
COc1cccc(N/C(SC)=C(/C#N)C(=O)NCc2cccs2)c1	-3%	-3%	9%	-28%	4%	16%
COc1cc2c(cc1OC)CN(C(=O)CC1CC3CCC1C3)CC2 (stereo not drawn)	1%	5%	?	36%	6%	2.6µM*
CCCC(=O)c1ccc(N2CCN(S(=O)(=O)c3ccccc3)CC2)c(F)c1	-7%	-1%	?	-16%	3%	24%
CCc1nn2c(-c3ccco3)ccnc2c1-c1ccc(F)cc1	-4%	·	·	·	-2%	·
COc1ccc(COC(=O)c2cc(S(=O)(=O)N3CCCCC3)ccc2N2CCOCC2)cc1	?	-2%	3%	-15%	1%	21%
Cc1ccc(S(=O)(=O)CNC(=O)c2ccccc2)cc1	7%	4%	6%	1%	20µM*	5%
COc1ccc(CCC(=O)OCC(=O)NC(=O)c2ccc(Cl)cc2)cc1	·	-3%	·	-34%	·	·
COCCn1c(-c2ccc(Br)cc2)csc1=Nc1cccnc1	-14%	-2%	?	-14%[11.4 µM]	-12%	?
Cc1ccc(-c2ccc(CCC(=O)O)n2-c2cccc(C)c2C)cc1	-11%	·	·	·	22µM*	·
COC(=O)c1ccc(NC(=S)NCc2ccco2)cc1	-3%	-1%	18%	0%	?	?
CSc1nnc(C)c(=O)n1COC(=O)c1cc(Cl)ccc1[N+](=O)[O-]	-3%	-1%	5%	-45%	22µM*	0%
CC(NNC(=O)c1ccccc1)c1ccccc1 (stereo not drawn)	·	·	85%	·	·	94%
